This is a sample that favours compounds with a hit; in the whole collection about 11% have one here.
HPGD block: qHTS Assay for Inhibitors of HPGD (15-Hydroxyprostaglandin Dehydrogenase); hit rate 4.3% among 150,000; purified HPGD, NADH fluorescence kinetic, PGE2 substrate; Potency, µM, for the others: at the highest dose activity change, negative = inhibition, actives largely listed as inhibitors; 15-hydroxyprostaglandin dehydrogenase [NAD(+)] (Homo sapiens), P15428; also: potency is read from the fitted curve at half-maximal effect
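NADH formation kinetics: reaction with 30 uM PGE2 and 1 mM NAD+ (final), 20 nM enzyme, Tris-HCl pH 8 with Tween 20, after 15 min compound preincubation at room temperature. Fluorescence change, last versus first of five reads.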
ALDH1A1 block: qHTS Assay for Inhibitors of Aldehyde Dehydrogenase 1 (ALDH1A1); Aldehyde dehydrogenase 1A1 (Homo sapiens), P00352; Purified ALDH1A1, NADH fluorescence, propionaldehyde substrate; Potency, µM (series often up to 75.3 µM), inactives show at the top dose activity, negative = inhibition, hits mostly inhibitors; hit rate 7.3% among 220,000;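 also: potency is read from the fitted curve at half-maximal effect; plate controls were no enzyme wells and a reference inhibitor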
Target sequence (P00352 whole entry, looked up): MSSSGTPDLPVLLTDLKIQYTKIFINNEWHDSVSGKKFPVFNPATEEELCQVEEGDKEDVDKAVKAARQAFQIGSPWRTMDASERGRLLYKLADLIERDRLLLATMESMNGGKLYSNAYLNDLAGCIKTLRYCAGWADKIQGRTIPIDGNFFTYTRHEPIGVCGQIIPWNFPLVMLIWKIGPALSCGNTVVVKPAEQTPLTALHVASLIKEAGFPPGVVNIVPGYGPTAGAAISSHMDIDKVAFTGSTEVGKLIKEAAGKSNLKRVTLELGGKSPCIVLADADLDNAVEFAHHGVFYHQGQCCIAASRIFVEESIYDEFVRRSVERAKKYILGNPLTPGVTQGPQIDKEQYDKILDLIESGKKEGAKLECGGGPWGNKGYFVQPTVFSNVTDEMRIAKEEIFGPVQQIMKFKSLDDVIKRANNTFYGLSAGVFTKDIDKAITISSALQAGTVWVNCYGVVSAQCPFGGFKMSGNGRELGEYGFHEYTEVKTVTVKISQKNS
PNC inhibitor: High Content Assay for Compounds that inhibit the Assembly of the Perinucleolar Compartment. PC3M PTB-GFP, PNC prevalence imaging, 16 h; hits give low values. activity change (PNC), negative = inhibition, % at 10 µM. hit rate 3.1% among 140,000. AID 2417, 2010;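 active = readout at or below -70, meaning at least 70% loss of cells showing the perinucleolar compartment, a nuclear body marking cancer cells; inconclusive = readout between -30 and a set limit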;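 also: plate controls were DMSO wells for no effect and camptothecin positive control wells for full effect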
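Compounds are pinned in duplicate onto adhered PC3M cells stably expressing GFP-tagged PTB and incubated 16 h at 37 C. Cells are then fixed, nuclei stained with Hoechst, and PNC-positive cells counted.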
Starred values were filed as active, the others as inactive; u = inconclusive; x = not tested or not shown; [ ] = dose if it differs, or a comment. Unless noted, calls follow the shape of the dose curve; as a rule, active = well fitted inhibition curve with a large enough effect (not every such curve was filed as active); inconclusive = small, poorly fitted or top-dose-only effect, or another doubt; inactive = no such curve, though single readings can be large or run the other way. Unless noted, % is scaled to controls: 0 for no effect and ±100 for the full control effect.

SMILES	HPGD block	ALDH1A1 block	PNC inhibitor
COc1ccc(/C=N/NC(=O)c2ccc(CSc3nc(C)cc(C)n3)cc2)c(OC)c1OC	35µM*	u	76
Cc1cc(C)c2c(CN3CCN(Cc4ccc5c(c4)OCO5)CC3)cc(=O)oc2c1C	-6%	1.6µM*	-22
Cc1cccc(NS(=O)(=O)c2ccc3c(c2)OCCO3)c1	-1%	u	u
O=c1[nH]c2ccc(Br)cc2c(-c2ccccc2)c1N1CCOCC1	-13%	u	1
CC(C)C(=O)N1CCN(c2ccccc2NC(=O)c2cc([N+](=O)[O-])ccc2N2CCOCC2)CC1	x	7%	x
COc1ccc(-c2nn(-c3ccccc3)cc2/C=N/n2cnnc2)cc1OC	-24%	-4%	u
C=C(C)CNC(=S)N1CCNC(=O)C1CC(=O)OC (stereo not drawn)	-5%	-15%	19
CC(=O)c1cccc(NC(=O)C(=O)Nc2cccc3ccccc23)c1	x	6%	x
Cc1ccc(S(=O)(=O)N(C)C)cc1NC(=O)c1cncc(Br)c1	-10%	u	100
COc1ccc(S(=O)(=O)N2CCCCC2)cc1NC(=O)c1ccc(=O)[nH]c1	x	-7%	x
C=CCN(CC=C)C(=O)C1CC(=O)N(c2ccc(Br)cc2)C1 (stereo not drawn)	-14%	1%	16
COc1cccc(NC(=O)C2CC(=O)N(C)C(=Nc3cccc(F)c3)S2)c1 (stereo not drawn)	-13%	u	7
CCOC(=O)CSC1=C(C#N)C(c2ccc(OC)cc2)C2=C(CC(C)(C)CC2=O)N1 (stereo not drawn)	u	u	-3
CC(=C\c1ccccc1)/C=C1/SC(=S)N(C(C(=O)O)C(C)C)C1=O (stereo not drawn)	x	-5%	x
CCCOc1ccc(C(=O)CCN2CCN(C(=O)OCC)CC2)cc1	x	0.71µM*	x
Cc1cccn2c(/C=N/OCc3ccc(F)cc3)c(-c3ccc(Cl)cc3)nc12	u	-6%	-109*
O=C1NCCCC2c3c(cc(Br)c(O)c3Br)OC12N1CCCCC1 (stereo not drawn)	13µM*	7.9µM*	6
CCOc1ccc(C(=O)CCN2CCCCC2)cc1	u	0.016µM*	-127*
O=C(COc1ccccc1)NC(=S)Nc1ccc2c3c(cccc13)CC2	-7%	u	-7
CC(=O)Nc1ccc2c(c1)n(C)c(=O)n2C	-8%	3%	31
COc1ccc(C(=O)CSc2n[nH]c(-c3ccco3)n2)cc1	3.5µM*	-6%	-107*
Cn1cccc1/C=C1\SC(=S)N(NC(=O)c2ccccc2Cl)C1=O	-2%	4%	16
N#Cc1cc2c(nc1SCc1cccnc1)CCC2	-20%	u	-8
Cc1noc(C)c1-c1nccc(N(C)C)n1	x	-5%	x
COc1c(Br)cc2c(C)c(C(=O)O)oc2c1Br	14µM*	u	25
SMILES	HPGD block	ALDH1A1 block	PNC inhibitor
CCCn1c(N)cc(=O)n(C)c1=O	x	1%	x
COc1ccccc1N1CCN(C(=O)c2ccc(N3CCCC3=O)cc2)CC1	-8%	-7%	-19
CCOC(=O)c1c(N)sc(-c2ccccc2)c1C	u	u	-19
COC(=O)c1cc(S(=O)(=O)n2nc(C)c(Br)c2C)c(Cl)cc1Cl	-10%	-1%	18
CC(=O)N1C(C(=O)O)CSC1c1ccc(C)cc1 (stereo not drawn)	-7%	14%	u
CCn1c(SCC(=O)Nc2ccc3c(c2)OCO3)nc2c(c1=O)SC(C)C2 (stereo not drawn)	-6%	u	21
COc1ccc(C(=O)n2ccc(C)n2)cc1Br	-9%	3%	-6
CCCn1c(SCc2cc(=O)[nH]c3ccccc23)nc2c1c(=O)n(C)c(=O)n2C	-5%	u	3
COc1cc(OC)cc(C(=O)NCC(=O)OC2CCOC2=O)c1 (stereo not drawn)	-3%	6%	-5
COc1ccc(C2C(C(=O)Nc3ccccn3)=C(C)Nc3ncnn32)c(OC)c1 (stereo not drawn)	-5%	4%	-20
O=C(COC(=O)c1cc(=O)[nH]c2ccc(Br)cc12)c1ccccc1	x	-1%	x
COc1cc(/C=C/C(=O)N2CCCCC2=O)cc(OC)c1OC	-7%	u	x
CCOC(=O)CSC1=C(C#N)C(c2ccc(C)o2)CC(=O)N1 (stereo not drawn)	-9%	-14%	-85*
Cc1csc(SCC(=O)NCCc2ccc(Cl)cc2Cl)n1	28µM*	1%	0
Cc1cccc(N=C2NC(=O)/C(=C/c3cccs3)S2)c1	-19%	3%	u
Cc1cc(C)c(S(=O)(=O)Nc2ccc(OCC(=O)O)cc2)c(C)c1	-9%	3%	-27
CN1CCN(C(=S)NC(CC(=O)c2ccccc2)c2ccccc2)CC1 (stereo not drawn)	x	-13%	x
CC(C)N1CCC(N2CCN(C3CCCC3)CC2CCO)CC1 (stereo not drawn)	x	0%	x
COc1ccccc1NC(=S)N(Cc1ccco1)Cc1cc2cc(C)cc(C)c2[nH]c1=O	-13%	0%	23
CN1OC(COC(=O)c2ccc(Cl)cc2Cl)CC1c1ccccc1 (stereo not drawn)	-10%	-5%	92
O=C(NCCc1ccc(Cl)cc1)Nc1cccc(Cl)c1	-8%	-3%	72
Cc1cc(C)cc(N(C(=O)CCC(=O)Nc2ccccn2)C(C(=O)NC(C)C)c2ccc(O)cc2)c1 (stereo not drawn)	x	8%	x
COc1ccc(/C=C(\C#N)C(=O)OC2CCOC2=O)cc1 (stereo not drawn)	x	18µM*	x
COc1cccc([C@@H]2Oc3ccc(Br)cc3C[C@H]2OC(=O)Nc2ccc(OC(F)F)cc2)c1	-8%	-10%	x
COc1ccc(S(=O)(=O)N(C)CC(=O)NCc2cccnc2)cc1C	3%	-5%	u
SMILES	HPGD block	ALDH1A1 block	PNC inhibitor
CCOc1ccc(NC(=O)C(c2ccccn2)N(C(=O)CCl)c2ccc(F)cc2)cc1 (stereo not drawn)	1%	11µM*	-16
N#CN(Cc1ccccc1)Cc1ccccc1	x	40µM*	x
COCCn1c(=O)c(C)nc2cnc(Nc3ccccc3)nc21	x	11%	x
CCOC(=O)c1nn(-c2cccc(OC)c2)c2nc(CC)c(C#N)c(=O)n12	-17%	u	-109*
O=C(CSc1nnc(NC2CCCCC2)s1)Nc1ccc(N2CCOCC2)cc1	-11%	u	-15
c1cncc(-c2nn3c(Cn4nnc5ccccc54)nnc3s2)c1	13µM*	7.1µM*	14
CCCCCCN=C(C)c1ccccc1O	x	1%	x
CC(=O)Oc1ccc(N2C(=O)C3C(C2=O)C2(C)C=CC3(C)O2)cc1 (stereo not drawn)	13µM*	0.63µM*	27
CC/C=C\C/C=C\C/C=C\C/C=C\C/C=C\CCCCCC(=O)O	-8%	-11%	x
N#Cc1c(NC(=O)C2CC(Cl)=CCC2C(=O)O)sc2c1CCCC2 (stereo not drawn)	x	18µM*	x
CCOC(=O)C1CCCN(C/C(O)=C(\C#N)c2nc(-c3ccccc3)cs2)C1 (stereo not drawn)	-24%	32µM*	-18
Cc1cc(NCCN(C)C)n2nc(-c3cccs3)cc2n1	u	u	-89*
CCCCn1c(=O)c(CC(C)=O)nc2ccccc21	-10%	-6%	46
CCCn1c(-c2ccc(F)cc2)nc2c(N3CCN(CCn4ccnc4)CC3)nc(C)nc21	-8%	-2%	x
CCOc1ccccc1NC(=S)N1CCN(c2nc(-c3cccc(OC)c3)cs2)CC1	x	-4%	x

Screening results from PubChem.
